# Laboratory results reported in PubChem BioAssay AID2158 (National Center for Advancing Translational Sciences (NCATS), 2009).
# Several values for one entry are separate records, joined by “and”; a condition that tells them apart may be missing. Identical values can stand only once. Results filed as inconclusive are left out. Activity calls are given as the source filed them. The call rests on the fitted dose curve; in most records, active means well fitted inhibition curve with a large enough effect; inconclusive means small, poorly fitted or top-dose-only effect; inactive means no such curve, though single readings can be large or run the other way.
# Biological target: Cruzipain (Trypanosoma cruzi) (UniProt P25779)
# Sequence (P25779 123-467 limits assumed): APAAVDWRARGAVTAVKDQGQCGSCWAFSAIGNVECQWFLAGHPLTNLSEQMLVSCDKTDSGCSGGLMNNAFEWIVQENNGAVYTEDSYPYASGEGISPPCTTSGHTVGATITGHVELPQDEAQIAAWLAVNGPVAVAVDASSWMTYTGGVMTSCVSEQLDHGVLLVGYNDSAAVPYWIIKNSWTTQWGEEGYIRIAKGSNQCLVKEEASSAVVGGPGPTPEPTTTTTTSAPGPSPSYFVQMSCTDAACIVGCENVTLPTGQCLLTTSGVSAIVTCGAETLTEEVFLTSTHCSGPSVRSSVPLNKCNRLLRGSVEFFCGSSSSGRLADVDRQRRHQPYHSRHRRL
# Experiment: Confirmation qHTS Assay for Inhibitors of Cruzain; further: nearly all actives have a fitted effect of over 40% in size;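 on activity change, negative = inhibition: plate controls were uninhibited enzyme control for no effect and buffer wells lacking enzyme for full effect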
# Conditions: purified cruzain, Z-FR-AMC fluorescence, 0.01% Triton
# Procedure, shortened: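 Reaction progress from the 60 s rise in AMC fluorescence (ex 360, em 450 nm) after adding 2 uM Z-FR-AMC. Before this, 1.5 nM cruzain sat 15 min at room temperature with compound in pH 5.5 acetate buffer with 5 mM DTT and 0.01% Triton X-100.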
# Potency means the concentration at half of the fitted maximal effect.
Compound,Potency,"activity change, negative = inhibition"
O=C(NCCCO)c1ccc2nc(-c3ccco3)c(-c3ccco3)nc2c1,12.6 µM (active),
CCCn1c2ccc(F)cc2c2nnc(SCCN3CCCCC3)nc21,12.6 µM (active),
O=C(CNC(=O)C1CCCCC1)OCC(=O)c1ccc(F)cc1,2.51 µM (active),
O=c1oc2ccccc2cc1-c1csc(Cc2nc(-c3ccc(Br)cc3)cs2)n1,,1.72% (inactive)
CCC(C(=O)NC1CCCCC1)n1c(SCc2ccccc2F)nc2ccncc21 (stereo not drawn),4.47 µM (active),
O=C(CNC(=O)c1ccccc1)NCC(=O)OCC(=O)c1ccc2ccccc2c1,,21.1% (inactive)
CCN(CCO)c1nc(SC)nc2c1sc1nc(-c3ccco3)c3c(c12)CCC3,17.8 µM (active),
O=C(CNC(=O)Cc1ccccc1)NCC(=O)OCC(=O)c1cccc2ccccc12,,-13% (inactive)
O=C(Cn1cc(CN(Cc2ccccc2)Cc2ccccc2)nn1)Nc1cc(C(F)(F)F)ccc1Cl,,-13.2% (inactive)
Cc1ccc(C(=O)COC(=O)CNC(=O)COc2ccccc2C)cc1C,14.1 µM (active),
O=C(CNC(=O)c1cccc(Cl)c1)OC(C(=O)Nc1cc(C(F)(F)F)ccc1Cl)c1ccccc1 (stereo not drawn),12.6 µM (active),
CCC(C(=O)NC1CCCCC1)n1c(SCc2cccc(F)c2)nc2ccncc21 (stereo not drawn),6.31 µM (active),
COc1cc(OC)c(-c2nn3c(-c4n[nH]c5c4CCC5)nnc3s2)cc1OC,,-3.44% (inactive) and -1.31% (inactive)
O=C(NNC(=O)c1cc2ccccc2[nH]1)OCc1ccccc1,,2.31% (inactive)
COc1ccc(OCCn2c(CCNC(=O)C3CCCCC3)nc3ccccc32)cc1,1.12 µM (active),
O=C(NCCc1nc2ccccc2[nH]1)c1cc([N+](=O)[O-])cc([N+](=O)[O-])c1,0.794 µM (active),
CCOc1ccc(CN2C(=O)c3ccccc3Sc3ccc(C(=O)NCc4ccc5c(c4)OCO5)cc32)cc1,,6.89% (inactive)
N#Cc1nc(Nc2cc(F)cc(F)c2)nc(NC2CCCC2)n1,0.0631 µM (active),

Compound,Potency,"activity change, negative = inhibition"
N#Cc1ccc(C(=O)NCC(=O)OC(C(=O)Nc2cc(C(F)(F)F)ccc2Cl)c2ccccc2)cc1 (stereo not drawn),12.6 µM (active),
CC(=O)c1nnn(-c2nc(C#N)nc(N3CCOCC3)n2)c1C,,4.76% (inactive)
Cc1cccc(Cn2cc(/C=C(/C#N)C(=O)Nc3cccc(Cl)c3)c3ccccc32)c1,,-2.85% (inactive)
Cc1ccccc1OCC(=O)NCC(=O)OCC(=O)c1ccc(Br)cc1,35.5 µM (active),
CC(C)COC(=O)c1nnsc1NC(=O)Nc1ccccc1,,-3.71% (inactive)
O=C(Nc1ccc(-n2nncc2-c2ccccc2)cc1)c1ccccc1,,-9.78% (inactive)
Cc1ccc(C(=O)Oc2oc(-c3ccco3)nc2C=Nc2ccc(Cl)cc2)cc1,11.2 µM (active),
N#Cc1nc(Nc2cc(F)cc(F)c2)c2ncn(C3CCCC3)c2n1,0.0224 µM (active),
CCc1ccc2[nH]c(=O)c(CN(Cc3cccs3)Cc3nnnn3Cc3ccccc3)cc2c1,,-18.5% (inactive)
O=C(CNC(=O)c1ccccc1)OC(C(=O)Nc1ccc2c(c1)OCO2)c1ccccc1 (stereo not drawn),8.91 µM (active),
CC(C)(C)c1ccc(Nc2nc(C#N)nc(NC3CCCC3)n2)cc1,3.55 µM (active),
Cc1ccc(CN(Cc2cc3cc4c(cc3[nH]c2=O)OCCO4)Cc2nnnn2Cc2ccco2)cc1,,-25.4% (inactive)
O=C(COC(=O)CNC(=O)c1ccccc1Cl)Nc1cc(C(F)(F)F)ccc1Cl,3.55 µM (active),
CCc1ccc(NC(=O)Cn2c(SCc3ccc(C)cc3)nc3ccncc32)cc1,,-7.51% (inactive)
CNc1oc(Cc2ccccc2)nc1S(=O)(=O)c1ccccc1,7.08 µM (active),
Cc1ccc(OCCCn2c(CCCNC(=O)C3CCCCC3)nc3ccccc32)cc1,,-20.3% (inactive)
O=C(Nc1cc(C(F)(F)F)ccc1Cl)[C@H](O)CCc1ccccc1,,-26.3% (inactive)
COc1ccc(/C=C/C(=O)Nc2ccc(-n3nncc3-c3ccccc3)cc2)cc1OC,14.1 µM (active),
O=C(OCN1C(=O)c2ccccc2C1=O)/C(=C\c1ccco1)NC(=O)c1ccccc1,1.12 µM (active),
